mcGAS lum: cyclic GMP-AMP synthase inhibitors, mouse, primary biochemical chemiluminescence; Q8C6L5; AID 1259399, 2018; hit rate 0.15% among 160,000; recombinant cGAS, Kinase-Glo ATP depletion luminescence; inhibition, % at 12.5 µM;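 further: 0% = negative control wells and 100% = reference inhibitor with no enzyme activity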
Target sequence (Q8C6L5 whole entry, looked up): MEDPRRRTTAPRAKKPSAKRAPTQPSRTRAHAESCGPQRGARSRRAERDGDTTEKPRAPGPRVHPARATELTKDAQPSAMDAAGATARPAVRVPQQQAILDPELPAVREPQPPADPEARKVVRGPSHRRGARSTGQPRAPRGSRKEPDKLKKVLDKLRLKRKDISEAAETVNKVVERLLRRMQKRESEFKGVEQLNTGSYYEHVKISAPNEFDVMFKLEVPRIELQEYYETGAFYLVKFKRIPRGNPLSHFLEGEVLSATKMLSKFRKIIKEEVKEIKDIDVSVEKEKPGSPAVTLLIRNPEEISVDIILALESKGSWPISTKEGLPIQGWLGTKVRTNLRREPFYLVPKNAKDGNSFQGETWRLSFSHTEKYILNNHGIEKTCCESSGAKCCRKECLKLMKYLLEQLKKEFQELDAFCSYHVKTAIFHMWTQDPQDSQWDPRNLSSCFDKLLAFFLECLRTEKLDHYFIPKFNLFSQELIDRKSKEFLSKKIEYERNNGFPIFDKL
NPYLR7 ag: agonists of mosquito NPYLR7 receptor, primary screen, cell-based, Aedes aegypti, calcium fluorescence, mosquito biting behavior; HEK293T NPYLR7/Galpha15, GCaMP6s calcium fluorescence; activation, % at 10 µM; AID 1259423, 2018; Aedes aegypti neuropeptide Y-like receptor 7 (NPYLR7); hit rate 0.15% among 270,000; in the data active means activation above about 40%;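 further: 0% = vehicle and 100% = reference agonist at the receptor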
hcGAS lum: Primary biochemical luminescence assay for human cyclic GMP-AMP synthase inhibitors. recombinant h-cGAS, ATP depletion, Kinase-Glo luminescence. Q8N884. AID 1259398, 2018. inhibition, % at 12.5 µM. hit rate 0.081% among 290,000;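 further: 0% = vehicle reaction and 100% = reaction without DNA for no activity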
* marks the source's active call; other numbers are inactive results; ! = not active in a repeat. Compounds with a hit are over-represented: about 0.3% of the library has one in this group of screens. Unless noted, no stated cut-off is given here; in the data, active means inhibition above about 40%; inactive means the rest.

Screening CCN1/C(=C\C(=C2\C(=O)N(C)C(=S)N2C)c2ccccc2)Sc2ccccc21 returned NPYLR7 ag -2 and hcGAS lum -2.
For N#Cc1cccc(OCc2ccc(S(=O)(=O)N3CCOCC3)o2)c1 the results were NPYLR7 ag 2 and hcGAS lum 2.
`COCCCNCc1nc2sc3c(c2c(=O)[nH]1)CCN(Cc1ccccc1)C3` gave mcGAS lum 3, NPYLR7 ag -4 and hcGAS lum 4.
`NC(=O)c1c(SCC(=O)c2ccc(F)cc2)sc2c(O)cc(=O)[nH]c12` gave mcGAS lum -1, NPYLR7 ag 1 and hcGAS lum 0.
CCOC(=O)c1ccccc1NC(=O)Cn1c(-n2nc(C)cc2C)nc(C)c(CC)c1=O was read as mcGAS lum -7, NPYLR7 ag 2 and hcGAS lum -3.
`NS(=O)(=O)c1ccc(NC(NC(=O)c2ccco2)C(=O)c2ccc(Cl)cc2)cc1` (stereo not drawn) gave NPYLR7 ag 45* and hcGAS lum 0.
For COc1ccc(C)cc1-n1c(SCC(=O)O)nnc1-c1cc(C)nn1C the results were mcGAS lum -9, NPYLR7 ag 8 and hcGAS lum 44*.
Screening CC(C)C(=O)Nc1sc2c(c1-c1nc3ccccc3s1)CCN(C(C)C)C2 returned mcGAS lum 90*, NPYLR7 ag 66* and hcGAS lum 78*.
For O=C(NC1CCN(c2ccccc2C(=O)NCCN2CCCC2)CC1)c1ccccc1Cl the results were mcGAS lum -4, NPYLR7 ag 1 and hcGAS lum -6.
Screening N=C1/C(=C/c2cccs2)C(=O)N=C2SC(c3ccccc3)=NN12 returned NPYLR7 ag -1 and hcGAS lum 56*.
Screening O=c1cc(-c2ccccc2)[nH]n1-c1nc2ccccc2s1 returned mcGAS lum 30, NPYLR7 ag -7 and hcGAS lum 55*.
For CC(C)N=C(N)N=C(N)Nc1ccc(Cl)cc1 the results were NPYLR7 ag 6 and hcGAS lum -4.
Screening Cc1c(C(C)NC(=O)c2csc(-c3cccs3)n2)cnn1-c1ccccn1 (stereo not drawn) returned mcGAS lum -9, NPYLR7 ag 2 and hcGAS lum -8.
`CC(=O)Nc1ccc(S(=O)(=O)Oc2ccc(Cl)cc2CN(CC2CCCO2)C(=O)c2ccccc2Cl)cc1` (stereo not drawn) gave mcGAS lum -9, NPYLR7 ag 20 and hcGAS lum -10.
Screening Cc1ccc(C2(C(F)(F)F)N=C(Cl)C(C#N)=C3C=CC=CN32)cc1 (stereo not drawn) returned NPYLR7 ag 15 and hcGAS lum -5.
`O=C(N=Nc1c(O)[nH]c2ccccc12)c1nc[nH]c1C(=O)N=Nc1c(O)[nH]c2ccccc12` gave mcGAS lum -1, NPYLR7 ag -2 and hcGAS lum 0.
`O=c1oc2c(O)c(O)cc3c(=O)oc4c(O)c(O)cc1c4c23` gave NPYLR7 ag -10 and hcGAS lum 43*.
`Cc1ccc(C2=CSC3=NS(=O)(=O)CCN23)s1` gave NPYLR7 ag 0 and hcGAS lum -7.
`CCOC(=O)C1(Cc2ccc(OC)cc2)CCN(C(=O)C2(C)CCCCC2)CC1` gave NPYLR7 ag 5 and hcGAS lum -7.
c1ccc(N=C2CCCC2)nc1 was read as NPYLR7 ag 21 and hcGAS lum -5.
Nc1nnc(-c2ccccc2)o1 was read as NPYLR7 ag -5 and hcGAS lum -5.
Screening CC(=O)Oc1cc2oc(=O)c(Cl)c(C)c2cc1Cl returned mcGAS lum 29, NPYLR7 ag -1 and hcGAS lum 72*.
`CCCN(Cc1cccc(OC)c1)Cc1ccc(C(O)(CCC)CCC)o1` gave mcGAS lum -3, NPYLR7 ag -8 and hcGAS lum -2.
For COc1cc(C(=O)O)c(N)cc1OC(F)F the results were NPYLR7 ag -5 and hcGAS lum 4.
For COc1ccc(CN2COc3ccc4c(c3C2)O/C(=C\c2ccncc2)C4=O)cc1 the results were mcGAS lum -6, NPYLR7 ag 23 and hcGAS lum -7.
For COC(=O)c1ccc(C=CC(=O)c2ccc(O)c(OC)c2)cc1 the results were mcGAS lum 44*, NPYLR7 ag 0 and hcGAS lum -4.
For CCN1CCc2c(sc(NC(=O)CN3C(=O)CCC3=O)c2-c2nc3ccccc3s2)C1 the results were mcGAS lum 44*, NPYLR7 ag 24 and hcGAS lum 45*.
Screening COC(=O)c1ccc(C(=O)OC)c(NC(=O)c2nn(-c3ccc(C)cc3)c(=O)cc2OC)c1 returned mcGAS lum -8, NPYLR7 ag 9 and hcGAS lum -9.
O=c1[nH]c2ccccc2n2c(=S)[nH]nc12 was read as mcGAS lum 52*, NPYLR7 ag 0 and hcGAS lum 38.
O=C(N=Nc1c(O)[nH]c2ccc(Br)cc12)c1ccccc1O was read as mcGAS lum -3, NPYLR7 ag 11 and hcGAS lum 3.
For N#CCCNN=Cc1cc(I)c(O)c(I)c1 the results were mcGAS lum 99*, NPYLR7 ag -1 and hcGAS lum 55*.
Screening CCCN1CCc2c(sc3c2c(NC(CC)CO)nc2nnnn23)C1 (stereo not drawn) returned NPYLR7 ag 69* and hcGAS lum -5.
For CCOC(=O)C1CCCN(c2nc3nonc3nc2N2CCSCC2)C1 (stereo not drawn) the results were mcGAS lum -3, NPYLR7 ag 45*! and hcGAS lum -9.
COc1cc(-c2cc(=O)c3c(O)c(OC)c(OC)c(OC)c3o2)cc(OC)c1OC was read as NPYLR7 ag -3 and hcGAS lum 0.
For NC(Cc1ccc(Cl)cc1)C(=O)O (stereo not drawn) the results were mcGAS lum -5, NPYLR7 ag -7 and hcGAS lum -3.
For O=C(NCCCO)c1c(O)c2ccccc2[nH]c1=O the results were NPYLR7 ag -2 and hcGAS lum -2.
COc1ccc(C)cc1-n1c(Cn2ccnc2)nnc1SCC(=O)O was read as NPYLR7 ag 13 and hcGAS lum -4.
Screening C=c1c(C#N)c2[nH]c(N)c(C#N)c(C)c-2/c1=C\c1ccc(C(=O)OC)cc1 returned mcGAS lum -1, NPYLR7 ag 7 and hcGAS lum -4.
`Cc1ccc(CN(C)C(=O)CCl)o1` gave mcGAS lum 7, NPYLR7 ag -1 and hcGAS lum 4.
Nc1nc(Cl)nc2c1ncn2[C@@H]1O[C@H](COP(=O)(O)OP(=O)(O)OP(=O)(O)O)[C@H](O)C1O (stereo partly drawn) was read as mcGAS lum 9, NPYLR7 ag 129* and hcGAS lum 2.
`COc1cccc(CN(Cc2ccc(F)cc2)CC(O)COc2ccccc2)c1` (stereo not drawn) gave mcGAS lum 76*, NPYLR7 ag 39 and hcGAS lum -4.

Compound activity from PubChem.
